Bioassay records as filed in PubChem BioAssay.
AMA1 RON2 block = qHTS for Inhibitors of AMA1-RON; Towards Development of Antimalarial Drug Lead: Primary Screen; AlphaScreen AMA1-biotinylated RON2 peptide binding; Potency, µM (series often up to 58.2 µM), hits mostly inhibitors; 360,000 compounds, 0.2% hits; Plasmodium falciparum AMA1 (3D7) - RON2 peptide interaction; also: nearly all actives have a fitted effect of over 45% in size
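AMA1 (3D7) with his tag at 25 nM final met compounds first, then biotinylated RON2 peptide at 25 nM; detection used donor plus acceptor beads, 10 µg/mL apiece, read by AlphaScreen after 30 min at room temperature.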
NS1 function inh = qHTS Assay for Inhibitors of Influenza NS1 Protein Function; 270,000 compounds, 0.4% hits; AID 2326, 2010; Potency, µM (series often up to 46.1 µM); calls by dose curve; also: actives are rising curves; nearly all actives have a fitted effect of over 50% in size
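In this qHTS, NS1 from influenza A is expressed in budding yeast, where it slows growth. Cells are switched from glucose to 2% galactose medium (pH 6.0, -URA), treated with compound, and growth recovery is read at OD600.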
Pf growth 48h = Primary qHTS for delayed death inhibitors of the malarial parasite plastid, 48 hour incubation; 310,000 compounds, 5.9% hits; Potency, µM (series often up to 28.7 µM), most hits filed as inhibitors; P. falciparum luciferase growth in erythrocytes, 48 h
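Here the parasites carry a stable luciferase gene and grow inside erythrocytes in Albumax-based RPMI medium with compound for one erythrocytic cycle. Activity is scored as loss of luminescent signal.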
Sm TGR block = qHTS Assay for the Inhibitors of Schistosoma Mansoni Peroxiredoxins | 360,000 compounds, 3% hits | purified TGR, DTNB reduction, TNB absorbance 405 nm | Schistosoma mansoni thioredoxin glutathione reductase (TGR), Q962Y6 | Potency, µM (highest dose often 114 µM), hits mostly inhibitors; also: nearly all actives have a fitted effect of over 60% in size
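TGR 20 nM + NADPH 100 uM (dispensed conc.), cpd preinc 15 min RT; start with NADPH (500 uM addition) then DTNB (15 mM addition). Kinetic TNB absorbance, 405 nm filter. Four-parameter Hill fit across titration.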
Pf growth 96h = Primary qHTS for delayed death inhibitors of the malarial parasite plastid, 96 hour incubation. 320,000 compounds, 6.9% hits. P. falciparum luciferase reporter growth, 96 h. Potency, µM (top dose mostly 28.7 µM), most hits filed as inhibitors
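Compounds incubated with erythrocytes infected by luciferase-expressing P. falciparum (2% hematocrit, 0.05% parasitemia final) for 96 hours, 37 C in 5% CO2. Growth inhibition scored as decreased luciferase luminescence.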
Hits are given with their value; [ ] = another dose, or the depositor's remark. Sampled rows, rich in hits. Any-hit rate of the full collection: about 11%. Unless noted, calls follow the shape of the dose curve; as a rule, active = well fitted curve in the direction sought with a large enough effect; inconclusive = small, poorly fitted or top-dose-only effect, or another doubt; inactive = no such curve, though single readings can be large; an effect the other way counts as inactive or inconclusive.

What do the screens show for `CCn1c(CNC(=O)c2ccc(Cl)cc2)nnc1SCC(=O)NC1=NCCS1`?
AMA1 RON2 block: inactive; NS1 function inh: inactive; Pf growth 48h: inactive; Sm TGR block: inactive; Pf growth 96h: 8.3µM

How did CCNC(=O)CSc1nnc(C2CC2)n1-c1ccccc1 do in these assays?
AMA1 RON2 block: inactive; NS1 function inh: inactive; Pf growth 48h: inactive; Sm TGR block: inactive; Pf growth 96h: inactive

How did O=c1c(Cl)c(Nc2cccc(Cl)c2)cnn1-c1nc2ccccc2s1 do in these assays?
AMA1 RON2 block: inactive; NS1 function inh: inactive; Pf growth 48h: inactive; Sm TGR block: inconclusive; Pf growth 96h: inactive

How did COc1ccc(C2/C=C\CN(S(=O)(=O)c3cccc4cccnc34)CC(=O)N2Cc2ccc(F)cc2)cc1 (centres undefined) do in these assays?
AMA1 RON2 block: inactive; NS1 function inh: inconclusive; Pf growth 48h: inconclusive; Sm TGR block: inactive; Pf growth 96h: 12µM

How did CSc1ccccc1NC(=O)COc1ccc(Cl)cc1C do in these assays?
AMA1 RON2 block: inactive; NS1 function inh: inactive; Pf growth 48h: inactive; Sm TGR block: inactive; Pf growth 96h: inactive

How did Cc1ccccc1COC(=O)c1nn(-c2ccccc2)nc1N do in these assays?
AMA1 RON2 block: inactive; Pf growth 48h: inactive; Sm TGR block: inactive; Pf growth 96h: inconclusive

How did COc1ccccc1C(=O)NCCC(=O)Nc1cccc(S(=O)(=O)N2CCCC2)c1 do in these assays?
AMA1 RON2 block: inactive; Pf growth 48h: 3.29µM; Sm TGR block: inactive; Pf growth 96h: inconclusive

Results for CC(=O)N1CCN(S(=O)(=O)c2ccc(C)cc2)C1c1ccc(N(C)C)cc1 (centres undefined) ?
AMA1 RON2 block: inactive; NS1 function inh: inactive; Sm TGR block: inactive[11.4 µM]; Pf growth 96h: inactive

How did CCOc1ccc(C(C)=O)cc1N1C(=O)C2C3C=CC(O3)C2C1=O (centres undefined) do in these assays?
AMA1 RON2 block: inactive; NS1 function inh: inactive; Pf growth 48h: inactive; Sm TGR block: 0.71µM; Pf growth 96h: inactive

How did CSc1ncc(Cl)c(C(=O)Nc2c(C(=O)c3ccc(C)cc3)oc3ccccc23)n1 do in these assays?
Sm TGR block: inactive

What do the screens show for `C=CCN(CC=C)S(=O)(=O)c1ccc(C(=O)Nc2nnc(CSC)o2)cc1`?
AMA1 RON2 block: inactive; Pf growth 48h: 12µM; Sm TGR block: inactive; Pf growth 96h: inconclusive

Results for CCOc1ccc(-n2c(-c3ccc(Br)cc3)c[n+]3c2CCCCC3)cc1 ?
AMA1 RON2 block: inactive; Pf growth 48h: 5.2µM; Sm TGR block: inactive; Pf growth 96h: inconclusive

Results for COc1ccc(NC(=O)CN(C)C(=O)c2ccccc2CCc2ccccc2)cc1 ?
AMA1 RON2 block: inactive; Pf growth 48h: inconclusive; Sm TGR block: inactive; Pf growth 96h: inactive

What do the screens show for `Cc1ccccc1CSc1nc2ccccc2c(=O)n1C`?
AMA1 RON2 block: inactive; Pf growth 48h: 9.3µM; Sm TGR block: inactive; Pf growth 96h: inconclusive

How did COC(=O)CN1C(=O)COc2ccc(S(=O)(=O)N3CCOCC3)cc21 do in these assays?
AMA1 RON2 block: inactive; NS1 function inh: inactive; Pf growth 48h: inactive; Sm TGR block: inactive; Pf growth 96h: 9.3µM

What do the screens show for `COc1ccc(CN(Cc2cccnc2)S(=O)(=O)c2ccc(-n3cnnn3)c(OC)c2)cc1`?
AMA1 RON2 block: inactive; NS1 function inh: inactive; Pf growth 48h: 11.7µM; Sm TGR block: inactive; Pf growth 96h: inactive

How did CCOC(=O)CNC(c1ccccc1)c1cc(Br)ccc1NC(=O)c1cccc(Cl)c1 (centres undefined) do in these assays?
Sm TGR block: inactive

What do the screens show for `CC(C)(C)[C@@H]1C=C(C(=O)Nc2ccccc2)O[C@H](OCc2ccc(CO)cc2)C1`?
AMA1 RON2 block: inactive; NS1 function inh: inactive; Pf growth 48h: inconclusive; Sm TGR block: inactive; Pf growth 96h: 8.3µM

Results for CC(=O)Nc1ccc2ccccc2c1[N+](=O)[O-] ?
AMA1 RON2 block: inactive

How did CCc1c(O)nc(SCC(=O)N2CCOCC2)n(-c2ccccc2)c1=O do in these assays?
AMA1 RON2 block: inactive; NS1 function inh: inactive; Pf growth 48h: inactive; Sm TGR block: inactive

Results for CC(=O)c1ccc(S(=O)(=O)N2CCCC(N(C)CCc3ccccn3)C2)cc1 (centres undefined) ?
AMA1 RON2 block: inactive; NS1 function inh: inactive; Pf growth 48h: inactive; Sm TGR block: 20µM; Pf growth 96h: inactive

How did COCCn1c(=O)[nH]c(=O)c2c1nc(-c1ccc(-c3ccc(Cl)cc3[N+](=O)[O-])o1)n2Cc1ccccc1 do in these assays?
AMA1 RON2 block: inactive; NS1 function inh: inactive; Pf growth 48h: 4.7µM; Sm TGR block: 50µM; Pf growth 96h: 4.1µM
